Counter-ions that a name gives are not always drawn. Whole data set: some 1,900 compounds, median “relative cell viability (CellTiter-Glo), compound plus cabozantinib, relative to the cabozantinib arm (arm median 1.05; reference not stated)” near 1.1, cut for the lowest 2% near 0.15. Only a selection was taken, and the lowest values are over-represented in it overall.

The test concerns Hep3B. Kind of test: relative cell viability (CellTiter-Glo), compound plus cabozantinib, relative to the cabozantinib arm (arm median 1.05; reference not stated) (fraction); higher = more viable cells (less growth inhibition). The settings on record: cabozantinib 2 µM; 4 days. (Cellular ATP, detected with luciferase, serves as a proxy for viable cell number.)
Take `C[C@@H]1O[C@@H](O[C@H]2C[C@@H](O)[C@]3(CO)[C@H]4[C@H](O)C[C@]5(C)[C@@H](C6=CC(=O)OC6)CC[C@]5(O)[C@@H]4CC[C@]3(O)C2)[C@H](O)[C@H](O)[C@H]1O` [Ouabain]: the relative cell viability was 0.105.

On to `CCc1c(C(=O)C(N)=O)c2c(OCC(=O)O)cccc2n1Cc1ccccc1`, for which the relative cell viability came to 1.05.

Regarding `Cc1ccc(-n2nccn2)c(C(=O)N2CCN(c3nc4cc(Cl)ccc4o3)CC[C@H]2C)c1` [Suvorexant (MK-4305)], the relative cell viability came out at 0.987.

Regarding `c1ccc2c(c1)Nc1ccccc1S2` [Phenothiazine], the relative cell viability came to 1.17.

Take `[O-][n+]1ccccc1[S-].[O-][n+]1ccccc1[S-].[Zn+2]` [Zinc Pyrithione]: the relative cell viability came out at 0.0184.

For the compound `CC(C)=CCC[C@]1(C)C=Cc2c(O)c3c(c(CC=C(C)C)c2O1)O[C@]12C(=C[C@@H]4C[C@H]1C(C)(C)O[C@@]2(C/C=C(/C)C(=O)O)C4=O)C3=O` [Gambogic Acid], the relative cell viability was 0.118.

As for `CC(=O)Nc1ccc(Cc2ccc(NC(C)=O)cc2)cc1`, the relative cell viability was 1.07.

On to `Cc1cc2c(C(C)C)c(O)c(O)c(C=O)c2c(O)c1-c1c(C)cc2c(C(C)C)c(O)c(O)c(C=O)c2c1O` [Gossypol], for which the relative cell viability stood at 1.15.

Consider `C#C[C@]1(O)C=C[C@H]2[C@@H]3CCC4=CC(=O)CC[C@@H]4[C@H]3CC[C@@]21CC` [Gestodene], for which the relative cell viability worked out at 0.965.

Turning to `CC1(C)CC(O)CC(C)(C)N1[O]` [Tempol], the relative cell viability amounted to 1.03.

As to `Cc1sc2c(c1C)C(c1ccc(Cl)cc1)=N[C@@H](CC(=O)Nc1ccc(O)cc1)c1nnc(C)n1-2`, the relative cell viability came out at 0.454.

Consider `CCC1=C[C@H]2CN3CCc4c([nH]c5ccccc45)[C@](C(=O)OC)(C2)[C@H]13` [Catharanthine], for which the relative cell viability came to 1.06.

In the case of `CC(=O)O[C@H]1C[C@@H]2CC[C@@H]3[C@H](CC[C@@]4(C)[C@H]3C[C@H]([N+]3(C)CCCCC3)[C@@H]4OC(C)=O)[C@@]2(C)C[C@@H]1[N+]1(C)CCCCC1` [Pancuronium dibromide], the relative cell viability was 1.06.

For the compound `CN(C)CCc1ccc(O)cc1` [Hordenine], the relative cell viability amounted to 1.11.

Regarding `C[C@H]1CCC/C=C/[C@@H]2C[C@H](O)C[C@H]2[C@H](O)/C=C/C(=O)O1` [Brefeldin A], the relative cell viability turned out to be 0.105.

Take `CCC1(c2cccc(O)c2)CCCCN(C)C1` (stereo not given) [Meptazinol HCl]: the relative cell viability was 1.13.

For `CN1[C@@H]2CC[C@H]1C[C@@H](OC(=O)[C@H](CO)c1ccccc1)C2` [Hyoscyamine], the relative cell viability is 1.1.

`NCC(=O)O.[C-]#[O+].[C-]#[O+].[C-]#[O+].[Cl][Ru]`: the relative cell viability came out at 0.978.

Consider `CN(C)Cc1c[nH]c2ccccc12` [Gramine], for which the relative cell viability came to 1.06.

Regarding `O=C(NCC1CCOCC1)c1cnc(Nc2ccc(Cl)cc2Cl)nc1C(F)(F)F`, the relative cell viability was found to be 1.02.

The values are drawn from the supplement of paper PMC9399229.
